# Screens deposited in PubChem by National Center for Advancing Translational Sciences (NCATS).
# PLK1 PBD block = blocks phosphopeptide binding to human PLK1 polo-box domain. P53350. Plk1 PBD binding of FITC phosphopeptide, fluorescence polarization. Potency, µM, for inactives: max response, negative = inhibition, actives largely listed as inhibitors. 2.8% of 360,000 active. AID 720504; further: series mostly up to about 57 µM; nearly all actives have a fitted effect of over 65% in size
# mIDH1 inhibitor = human IDH1 R132H inhibition; IDH1-R132H enzyme, NADPH consumption, diaphorase/resazurin fluorescence; Potency, µM (doses to about 76.6 µM), for the others: at the highest dose activity change, negative = inhibition, actives largely listed as inhibitors; 0.093% of 390,000 active; AID 602179; further: nearly all actives have a fitted effect of over 65% in size
#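 IDH1-R132H (0.5 ug/mL dispensed) in pH 7.5 Tris buffer was preincubated 30 min with compound, then given a substrate mix of 0.016 mM NADPH and 2 mM alpha-KG for 80 min at room temperature; remaining NADPH was read by diaphorase/resazurin fluorescence.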
# TrxR1 inh = inhibitors of rat thioredoxin reductase 1; 1% of 390,000 active; Potency, µM (highest dose often 114 µM), for inactives: top-dose activity change, negative = inhibition, most hits filed as inhibitors; O89049; recombinant rTrxR1, NADPH fluorescence consumption, selenite substrate; further: nearly all actives have a fitted effect of over 65% in size
# Target sequence (O89049 whole entry, looked up): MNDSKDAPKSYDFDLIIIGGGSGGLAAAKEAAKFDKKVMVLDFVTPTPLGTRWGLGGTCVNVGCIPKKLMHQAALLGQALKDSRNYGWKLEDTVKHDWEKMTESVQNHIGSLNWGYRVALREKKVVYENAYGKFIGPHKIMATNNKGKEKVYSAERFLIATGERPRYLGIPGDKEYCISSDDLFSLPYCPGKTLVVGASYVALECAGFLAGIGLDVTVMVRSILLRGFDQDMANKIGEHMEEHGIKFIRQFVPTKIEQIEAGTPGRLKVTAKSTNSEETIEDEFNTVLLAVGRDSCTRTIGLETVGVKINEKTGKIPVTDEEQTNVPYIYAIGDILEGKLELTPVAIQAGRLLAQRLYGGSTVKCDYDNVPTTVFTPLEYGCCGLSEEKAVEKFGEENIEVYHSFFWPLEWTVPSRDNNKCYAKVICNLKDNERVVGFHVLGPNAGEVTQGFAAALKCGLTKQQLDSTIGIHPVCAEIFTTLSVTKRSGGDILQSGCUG
#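 Rat TrxR1 (90 nM in the dispensed reagent) was pre-reduced with 400 uM NADPH for 5 min at room temperature, then incubated with compound for 15 min. After 400 uM selenite was added, NADPH fluorescence (Ex 340/Em 450 nm) was followed for 8 min.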
# VDR inh = inhibitors of human vitamin D receptor; P11473; VDR-SRC2-3 peptide fluorescence polarization, 2 h; Potency, µM, inactives show max response, negative = inhibition, most hits filed as inhibitors; 0.93% of 400,000 active
#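 The screen uses fluorescence polarization to detect compounds that interfere with recruitment of the SRC2-3 coactivator peptide to VDR; plates are read after 2 h at room temperature.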
# TrxR1 substrate = substrates of rat thioredoxin reductase 1; O89049; purified TrxR1 substrate turnover, NADPH consumption readout; Potency, µM (series often up to 114 µM), inactives show top-dose activity change, negative = substrate turnover; 0.01% of 390,000 active; further: nearly all actives have a fitted effect of over 50% in size
#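 Rat TrxR1, dispensed at 90 nM, was prereduced with 400 uM NADPH (final) for 5 min at ~22 deg C, then incubated with compound 15 min before 400 uM selenite. A first-read NADPH fluorescence drop versus no-compound background flagged substrates.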
# Sfp inh = Sfp phosphopantetheinyl transferase inhibition; Biochemical Sfp PPTase activity, qHTS; Potency, µM, for the others: largest response in the series, negative = inhibition, actives largely listed as inhibitors; 3.5% of 310,000 active;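 further: the enzyme is Sfp with the accession as filed and its product quenches rhodamine fluorescence; 0% = enzyme reaction without inhibitor and -100% = no enzyme wells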
#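 Buffer: 50 mM Hepes-Na pH 7.6, 10 mM MgCl2, 0.01% Nonidet P-40, 0.01% BSA. Enzyme 15 nM, pre-exposed to compound 15 min; substrates then added and fluorescence change tracked over 30 min.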
# Numbers without * were called inactive; ? = inconclusive; . = not tested or not shown; ! = a repeat was not active; [ ] = another dose, or the depositor's remark. A selection: hits, their analogues and other compounds. The true share with any hit is near 5.2%. The call rests on the fitted dose curve; in most records, active means well fitted curve in the direction sought with a large enough effect; inconclusive means small, poorly fitted or top-dose-only effect, or another doubt; inactive means no such curve, though single readings can be large; an effect the other way counts as inactive or inconclusive. Unless noted, on the % scale 0 is the no-effect control and ±100 the full control effect; potency means the concentration at half of the fitted maximal effect.
SMILES,PLK1 PBD block,mIDH1 inhibitor,TrxR1 inh,VDR inh,TrxR1 substrate,Sfp inh
CCN(CC)CCCCn1c(-c2ccccc2)nc2c(NCc3ccccc3)nc(C)nc21,.,.,.,.,.,15%
COC(=O)NC(CCc1ccccc1)C(C(C)=O)C(=O)OC (stereo not drawn),.,.,.,-5%,.,6%
CN1C(=O)[C@H]2[C@@H](c3ccc(C(F)(F)F)cc3)N[C@]3(CCCN(Cc4ccc(Br)cc4)C3=O)[C@H]2C1=O,-4%,-6%,.,.,.,.
CCOC(=O)c1ccc2c(c1)[C@@H]1C=CC[C@@H]1[C@H](c1cccc(OC)c1OC)N2,.,-17%,18%,17%,4%,.
FC(F)(F)c1ccccc1-c1ccc2ncnc(N3CCOCC3)c2c1,.,.,.,?,.,-13%
Cc1nn(-c2ccccc2)c2c1C(c1ccco1)C(C#N)=C(N)O2 (stereo not drawn),27µM*,3%,?,-23%,-11%,-27%
CN(C)c1ccc(NC(=O)c2cccc(C(=O)Nc3ccc(N(C)C)cc3)n2)cc1,-21%,10%,11%[57.1 µM],79µM*,-7%,-24%
CCc1c(N)nc(N)nc1Nc1ccccc1C,2%,4%,9%,9%,4%,.
CC(=O)c1c(N=CN(C)C)nc(C)nc1-c1ccccc1,-10%,1%,-2%[57.1 µM],2%,10%[57.1 µM],15%
CCc1nnc(NC(=O)c2ccc(S(=O)(=O)N(C)c3ccccc3)cc2)o1,30µM*,-6%,7%,-21%,-7%,19%
NC(=O)C(CCc1nc2ccccc2[nH]1)NS(=O)(=O)c1ccccc1 (stereo not drawn),-14%,-1%,.,.,.,.
COc1cc(C(=O)N2CCN(S(=O)(=O)c3ccc(C)cc3C)CC2)ccc1OCC(=O)N1CCOCC1,-4%,21%,28%,4%,6%,.
O=c1[nH]/c(=C/c2ccc3c(c2)OCO3)c(=O)[nH]/c1=C/c1ccc2c(c1)OCO2,.,.,20%,.,4%,.
COC(=O)CSC1=C(C#N)C(c2ccc(Cl)cc2)C(C(=O)OC)C(=O)N1 (stereo not drawn),27µM*,14%,-4%[57.1 µM],-19%,-1%[57.1 µM],-15%
Nc1ccc(C(=O)Nc2cccc(NC(=O)c3ccc(N)cc3)c2)cc1,27µM*,2%,8%,?,-5%[57.1 µM],10%
N=c1c2c(-c3ccccc3)c(-c3ccccc3)n(Cc3ccco3)c2ncn1Cc1ccccc1,-1%,1%,9%,1%,4%,22µM*
O=C(NC(=S)Nc1ccc([N+](=O)[O-])cc1)c1ccco1,-8%,-4%,.,.,.,.
CCC(C)Sc1ccc([C@@H]2[C@@H]3C(=O)N(CC)C(=O)[C@@H]3[C@]3(C(=O)OC)CCCCN23)cc1OC (stereo partly drawn),-8%,-32%,-25%,-15%,-5%,.
CCn1c2c(c(=N)c3c1CCC3)CCCC2,-3%,6%,16%,6%,6%,4%
O=C(COC(=O)/C=C/c1ccco1)NCc1ccco1,?,-2%,?,-8%,-3%,50µM*
O=C(COC(=O)c1ccc(S(=O)(=O)NCc2ccco2)cc1)Nc1ccccc1,-7%,10%,-13%,13%,-1%,.
CC(C)(C)N/N=C1\CC(c2ccccc2)Oc2ccccc21 (stereo not drawn),30µM*,1%,-10%,-5%,-6%,8%
CCNC(=S)NNC(=S)NCc1ccccc1,1%,2%,-25%,-21%,-11%,56µM*
CC(C)CN1CCN=C1Nc1ccccc1,-9%,9%,15%,-14%,1%,5%
N#CC(C#N)=C1C=CC=CN1/C(=C\c1ccccc1)C(=O)c1cccs1,2.1µM*,-15%,0.45µM*,?,9%,2.2µM*
SMILES,PLK1 PBD block,mIDH1 inhibitor,TrxR1 inh,VDR inh,TrxR1 substrate,Sfp inh
O=C(CSc1ccccn1)N1CCN(c2ccc(Cl)cc2)CC1,24µM*,2%,6%,-21%,-2%,-23%
CCc1ccc(S(=O)(=O)/N=C2\C=CC(=O)c3ccccc32)cc1,.,.,.,.,.,-28%
CC1CCN(C(=O)C(C)NCc2ccc(F)cc2)CC1 (stereo not drawn),17µM*,9%,-14%,?,0%,-14%
O=c1c(O)c(-c2ccc(O)c(O)c2)oc2c(OC3OC(CO)C(O)C(O)C3O)c(O)cc(O)c12 (stereo not drawn),.,.,.,?,.,-59%
CC(=O)c1cccc(OCc2cc(C(=O)N(C)CCC3CCOCC3)no2)c1,?,6%,8.9µM*,7%,7%,21%
COC(=O)c1c(N2C(=O)CC(Sc3ccccc3C(=O)O)C2=O)sc(C)c1C (stereo not drawn),?,0%,?,?,6%[57.1 µM],14%
Cc1ccc2ccc(C(Nc3ccccn3)c3ccccc3)c(O)c2n1 (stereo not drawn),?,10%,?,?,0%,11%
S=c1sc2c(Cl)ncnc2n1-c1ccccc1,-18%,1%,16µM*,-9%,-4%,5%
O=C(NCC1CC1)c1ccc(-n2ccnc2)c2ccoc12,-4%,.,.,.,.,.
CC(=O)c1cccc(NC(=O)c2ccc3c(c2)N(Cc2ccc(C)cc2)CCS3)c1,.,-6%,11%,-14%,16%,.
COc1ccc([C@@H]2CC=C(C(=O)O)[C@H](c3ccc(Br)cc3)N2S(=O)(=O)c2ccc(C)cc2)cc1OC,-5%,-5%,12%,-3%,2%,.
Cc1cc(/C=C2\SC(=S)NC2=O)c(C)n1-c1ccc(O)cc1,-18%,-9%,?,-1%,-15%,45µM*
COc1ccc(-c2nc3ccc(C4=C(C)CC(=O)NN4)cc3[nH]2)cc1,.,.,.,-8%,.,.
Cc1onc(-c2ccccc2Cl)c1C(=O)Nc1nnc(C2CCCCC2)s1,.,.,11%,-23%,-2%,.
CC1(C)CC(=O)c2c(oc3cc(O)c(O)cc23)C1,-7%,1%,?,7%,-8%,56µM*
CC(C)n1c(O)c(N=NC(=O)c2ccccc2NS(=O)(=O)c2cccs2)c2ccccc21,17µM*,8%,10%,-29%,-2%,7%
CC(C)c1nc2sc3c(c2c(=O)o1)CCCC3,-6%,3%,13%,-15%,5%,-13%
CCOC(=O)[C@@H]1[C@H]2COc3cc(OC)ccc3[C@H]2N2C(=O)N(c3cccc(F)c3)C(=O)[C@]12C,-15%,-3%,21%,-1%,-4%,.
O=[N+]([O-])c1cc(-c2ncccn2)c([N+](=O)[O-])s1,2.7µM*,27%,2µM*,35µM*,-17%,?
CCOC(=O)Oc1ccc(/C=C2\N=C(C)OC2=O)cc1,-27%,8%,-72%,20µM*,-17%[57.1 µM],-7%
